Results: PubChem BioAssay AID1159580 (chemical genetic matrix, 2015)
Where “and” joins values, the source holds several entries; their conditions need not be identical. Equal values may be shown once. Hit rate of the full screen: of about 5,500 compounds, about 2,000 (36%) were called active. Another 18% or so got no clear call; they are omitted. No stated cut-off is given here; in the data, active means normalized growth mostly below about 0.91 (no sharp cut-off); inconclusive means no clear call, values can overlap the other calls; inactive means mostly above about 0.92. The list shows a part of the results.

Assay: chemical genetic growth profiling, strain panel (AID 1159580);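 further: tested at 20 µM; growth read once vehicle control cultures reached saturation at 30 °C; 1 = growth at the plate median or of vehicle wells; lower values mean less growth of the strain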
Conditions: S. cerevisiae deletion strains, growth OD

Measured: normalized growth

Cc1ccc(N(CC2=NCCN2)c2cccc(O)c2)cc1
active: locus YJR043C, strain POL32, active compounds read low 0.85
inactive: locus YAL013W, strain DEP1, active compounds read low 0.994 and 0.986 | locus YAL021C, strain ccr4, active compounds read low 1.01 | locus YAL026C, strain drs2, active compounds read low 1.02 | locus YAL030W, strain snc1, active compounds read low 1.02 | locus YAL040C, strain CLN3, active compounds read low 1.01 | locus YBL061C, strain skt5, active compounds read low 0.998 | locus YBR009C, strain hhf1, active compounds read low 1.02 | locus YBR021W, strain FUR4, active compounds read low 0.991 | locus YBR023C, strain chs3, active compounds read low 1.02 | locus YBR171W, strain sec66, active compounds read low 1.01 | locus YBR229C, strain ROT2, active compounds read low 1 | locus YBR231C, strain swc5, active compounds read low 1.01 | locus YBR279W, strain paf1, active compounds read low 1.01 | locus YCL011C, strain gbp2, active compounds read low 1.02 | locus YCL016C, strain dcc1, active compounds read low 0.998 | locus YCL029C, strain bik1, active compounds read low 1.01 | locus YCL061C, strain MRC1 (second series), active compounds read low 0.992 | locus YCL069W, strain vba3, active compounds read low 1.02 | locus YCR088W, strain abp1, active compounds read low 1.01 | locus YDL005C, strain med2, active compounds read low 1.02 | locus YDL035C, strain GPR1, active compounds read low 0.985 | locus YDL040C, strain nat1, active compounds read low 1.01 | locus YDL074C, strain BRE1, active compounds read low 0.908 | locus YDL101C, strain DUN1, active compounds read low 0.983 | locus YDL134C, strain PPH21, active compounds read low 0.994 | locus YDL185W, strain tfp1, active compounds read low 1.02 | locus YDL192W, strain arf1, active compounds read low 1.01 | locus YDR001C, strain nth1, active compounds read low 1.01 | locus YDR069C, strain doa4, active compounds read low 0.998 | locus YDR101C, strain arx1, active compounds read low 0.985 | locus YDR137W, strain rgp1, active compounds read low 1.02 | locus YDR150W, strain NUM1, active compounds read low 1.01 | locus YDR159W, strain sac3, active compounds read low 1 | locus YDR162C, strain NBP2, active compounds read low 0.976 | locus YDR195W, strain ref2 1.02 | locus YDR297W, strain sur2, active compounds read low 1.02 | locus YDR318W, strain mcm21, active compounds read low 0.991 | locus YDR334W, strain swr1, active compounds read low 1.04 | locus YDR335W, strain msn5, active compounds read low 1.03 | locus YDR363W, strain ESC2, active compounds read low 1.06 | locus YDR388W, active compounds read low 1.01 | locus YDR392W, strain spt3, active compounds read low 0.95 | locus YDR502C, strain sam2, active compounds read low 0.977 | locus YEL003W, strain gim4, active compounds read low 1.03 | locus YEL037C, strain rad23, active compounds read low 1.03 | locus YEL061C, strain CIN8 (second series), active compounds read low 1.02 | locus YEL061C, strain CIN8, active compounds read low 1.04 | locus YER002W, strain NOP16, active compounds read low 1.01 | locus YER015W, strain faa2, active compounds read low 1.02 | locus YER016W, strain bim1, active compounds read low 1.02 | locus YER110C, active compounds read low 1.03 | locus YER111C, strain swi4, active compounds read low 1.02 | locus YER155C, strain BEM2 (second series), active compounds read low 0.929 | locus YER155C, strain BEM2, active compounds read low 1.01 | locus YER167W, strain BCK2, active compounds read low 0.972 | locus YFR010W, strain ubp6, active compounds read low 1.02 | locus YGL078C, strain dbp3, active compounds read low 0.995 | locus YGL086W, strain mad1, active compounds read low 1.02 | locus YGL167C, strain pmr1, active compounds read low 1.02 | locus YGL173C, strain kem1, active compounds read low 1.01 | locus YGL227W, strain vid30, active compounds read low 1.03 | locus YGL240W, strain doc1, active compounds read low 0.972 | locus YGL248W, strain PDE1, active compounds read low 0.997 | locus YGL253W, strain hxk2, active compounds read low 1.02 | locus YGR078C, strain PAC10, active compounds read low 0.972 and 1.01 | locus YGR135W, strain pre9, active compounds read low 0.976 | locus YGR229C, strain SMI1, active compounds read low 0.912 and 0.979 | locus YGR252W, strain gcn5, active compounds read low 0.926 | locus YHR013C, strain ard1, active compounds read low 1 | locus YHR027C, strain rpn1, active compounds read low 1.01 | locus YHR030C, strain SLT2, active compounds read low 1.01 and 1.04 | locus YHR079C, strain IRE1 (second series), active compounds read low 0.99 | locus YHR079C, strain IRE1, active compounds read low 1.05 | locus YHR094C, strain hxt1, active compounds read low 1 | locus YHR129C, strain ARP1, active compounds read low 0.984 | locus YHR142W, strain chs7, active compounds read low 1.02 | locus YHR200W, strain rpn10, active compounds read low 1 | locus YIL066C, strain RNR3, active compounds read low 1.01 | locus YIL073C, strain SPO22, active compounds read low 1.1 | locus YIL125W, strain kgd1, active compounds read low 0.993 | locus YIR030C, strain dcg1, active compounds read low 1.01 | locus YJL092W, strain hpr5, active compounds read low 1.02 | locus YJL095W, strain BCK1 (second series), active compounds read low 1.01 | locus YJL095W, strain BCK1, active compounds read low 0.905 and 1.04 | locus YJL115W, strain asf1, active compounds read low 1.03 | locus YJL129C, strain trk1, active compounds read low 1.02 | locus YJL134W, strain LCB3, active compounds read low 1.01 | locus YJL154C, strain vps35, active compounds read low 1.03 | locus YJL164C, strain tpk1, active compounds read low 1 | locus YJL166W, strain qcr8, active compounds read low 0.993 | locus YJL168C, strain set2, active compounds read low 1.01 | locus YJL187C, strain SWE1 (second series), active compounds read low 0.993 | locus YJL187C, strain SWE1, active compounds read low 1.01 | locus YJR066W, strain TOR1, active compounds read low 0.978
